hDAT+cocaine: changed human dopamine transporter uptake under cocaine IC80; LLC-PK1 hDAT cells, [14C]-dopamine uptake with cocaine IC80; actives deviate in either direction; B-score at 10 µM; 110,000 tested, 1.3% active; Q01959;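 active = Z score or B-score, a plate-position-corrected score, falls beyond the plate's 99.7% confidence bounds, in either direction; inactive = both scores lie inside the 99.7% bounds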;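 also: scored against the spread of the other compound wells on the same plate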
BAP1 block: human BAP1 deubiquitinase inhibition; recombinant BAP1, Ub-AMC hydrolysis fluorescence kinetic; stronger effect = lower value; AID 436; 72,000 tested, 0.48% active; Q92560; calls only at 20 µM;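 active = activity remaining at or below 50% of control, provided the compound also passes the data quality filters; inactive = the rest, including low values that fail the filters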;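 also: 100% = DMSO wells rate and 0% = substrate alone blank rate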
D1 allo mod: allosterically modulates the human D1 dopamine receptor. B-score at 10 µM. 58,000 tested, 5.9% active. HEK293 D1, CRE-luciferase, dopamine EC30 potentiation; actives deviate in either direction. P21728;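 active = luminescence count or its row- and column-corrected plate score outside the 99.7% band of the plate's sample wells, on either side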
Target sequence (P21728 whole entry, looked up): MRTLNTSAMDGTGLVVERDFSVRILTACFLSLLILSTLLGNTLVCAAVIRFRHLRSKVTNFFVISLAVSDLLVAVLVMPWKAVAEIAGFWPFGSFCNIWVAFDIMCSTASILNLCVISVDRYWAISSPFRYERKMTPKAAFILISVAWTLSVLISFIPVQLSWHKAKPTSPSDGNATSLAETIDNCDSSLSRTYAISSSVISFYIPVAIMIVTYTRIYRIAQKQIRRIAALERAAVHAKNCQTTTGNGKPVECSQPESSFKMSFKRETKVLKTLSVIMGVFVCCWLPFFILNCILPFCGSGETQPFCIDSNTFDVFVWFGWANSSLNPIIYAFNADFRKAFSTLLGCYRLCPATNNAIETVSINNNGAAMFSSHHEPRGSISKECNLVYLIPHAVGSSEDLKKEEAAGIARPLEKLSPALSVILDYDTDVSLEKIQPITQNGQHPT
D1 mod confirm: D1 receptor (human) allosteric modulation, confirmed; HEK293 D1 CRE-luciferase, dopamine EC30 potentiation; stronger effect = higher value; AID 642; shares compounds with D1 allo mod; 2,200 tested, 88% active; luminescence at 10 µM;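 active = luminescence in either of two replicates above the same-plate mean plus 3 SD of the low-dose dopamine control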
D1 ag no DA: secondary test of D1 modulators: activity without dopamine. shares compounds with D1 allo mod. HEK293 D1 CRE-luciferase, luminescence, no dopamine; stronger effect = higher value. luminescence at 10 µM. 1,900 tested, 0.8% active. AID 646; in the data active = luminescence above about 3900
Isoprot counter: alters isoproterenol CRE-luciferase response in HEK293 cells. HEK293 D1 CRE-luciferase, isoproterenol EC30 counter-screen; stronger effect = higher value. 2,200 tested, 63% active. shares compounds with D1 allo mod. luminescence at 10 µM;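 active = luminescence in either replicate above plate mean of wells with a partly effective reference agonist dose plus 3 SD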;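 also: isoproterenol raises cAMP through native beta-adrenoceptor Gs so signal bypasses D1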
An asterisk follows results filed as active; i = inactive; · = no result given. Only a selection was taken, and hits are over-represented in it overall.

SMILES	hDAT+cocaine	BAP1 block	D1 allo mod	D1 mod confirm	D1 ag no DA	Isoprot counter
CN1CCN(c2ncnc3c2sc2nc(N4CCOCC4)c4c(c23)CCC4)CC1	·	·	-0.32	·	·	·
CCCOC(=O)C1=C(C)NC2=C(C(=O)CCC2)C1c1ccccc1OC(C)C (centres undefined)	·	i	·	·	·	·
Cc1nnc(NC(=O)c2ccccc2[N+](=O)[O-])s1	·	i	·	·	·	·
Cn1cccc1Cc1nnc(SCC(=O)NC2CCCCC2)n1CCc1ccccc1	0.94	i	1.5*	5188	1520	2144
O=C(CN(C(=O)CCC(=O)Nc1nccs1)c1ccc(F)c(Cl)c1)NCc1ccco1	-0.11	i	0.29	·	·	·
CC(=NCc1ccco1)c1c(O)n(C2CCCCC2)c(=O)[nH]c1=O	0.38	i	11*	14172*	1048	3684*
O=C1CC(c2cccs2)c2cc3c(cc2N1)OCO3 (centres undefined)	0.15	i	0.023	·	·	·
COc1ccc(CNC(=O)c2nn3c(c2Cl)NC(c2ccc(Br)cc2)CC3C(F)(F)F)cc1 (centres undefined)	·	i	·	·	·	·
CC(=O)Oc1c(Cl)c(N2CCOCC2)c(OC(C)=O)c2ccccc12	-0.2	i	3.1*	5620*	1464	2536
O=C(NC1CCCCC1)c1ccc(S(=O)(=O)N2CCOCC2)cc1	-1	i	-0.35	·	·	·
Cc1nnc(SCC(=O)NC(C)(C)C)n1CCc1ccccc1	-0.47	i	-1.6	·	·	·
CCn1cc(C(=O)NCCCN(C)c2ccccc2)c(=O)c2cc(S(=O)(=O)N(C)C)ccc21	0.27	i	5.6*	8908*	1440	4204*
O=C(CN1C(=O)c2ccccc2C1=O)Nc1ccc(C(=O)Nc2cccc(O)c2)cc1	·	i	·	·	·	·
CCc1noc2c1/C(=N\O)CC(c1ccccc1)C2 (centres undefined)	-0.24	i	17*	25792*	1744	3700*
CC1=C(C(=O)OCCOC(C)C)C(c2ccc([N+](=O)[O-])cc2)C2=C(CC(C)(C)CC2=O)N1 (centres undefined)	·	i	·	·	·	·
Cc1ccc(C(=O)OCC(=O)Nc2ccccc2)cc1NC(=O)c1ccco1	0.36	i	4.4*	6808	1724	2780
Cc1ccc(S(=O)(=O)NC(=O)c2ccc(Cl)cc2)cc1	·	i	·	·	·	·
CN(C)c1nc(C#N)nc(N2CCOCC2)n1	0.84	·	·	·	·	·
COc1ccc(C2NC(=O)NC(C)=C2C(=O)OC2CCC(C)CC2)c(OC)c1 (centres undefined)	·	i	·	·	·	·
CCOC(=O)c1cnn2c(C(F)(F)F)c3c(nc12)-c1ccccc1CC3	·	i	·	·	·	·
CCCn1c(=O)c2c(c3ccccc31)OCC(=O)N2	-0.17	i	2.2	·	·	·
CC1(C)Cc2c(C#N)c(NCCc3ccccc3)nc(-c3ccco3)c2CO1	-0.012	·	·	·	·	·
CCOC(=O)c1c(C2COc3ccccc3O2)csc1NC(=O)c1ccccc1 (centres undefined)	0.99	·	·	·	·	·
CN(c1ccccc1)c1nc(N2CCCC2)nc(-n2ccnc2)n1	0.82	i	4.9*	11496*	1580	3908*
O=C(Nc1ccc2oc(-c3ccccc3)nc2c1)c1ccc2c(c1)OCCO2	0.85	·	-0.56	·	·	·
SMILES	hDAT+cocaine	BAP1 block	D1 allo mod	D1 mod confirm	D1 ag no DA	Isoprot counter
COc1ccc(Nc2nc3ccccc3nc2NS(=O)(=O)c2cccs2)cc1	-0.78	·	·	·	·	·
COCCCNc1nc(-c2ccccc2)nc2ccccc12	·	i	·	·	·	·
c1ccc(N(c2ccccc2)c2nc(N3CCOCC3)nc(N3CCOCC3)n2)cc1	·	i	1.8	·	·	·
COc1ccc(-c2coc3cc(O)ccc3c2=O)cc1OC	0.003	i	4.6*	9756*	1616	3120
O=C(Nc1ccncc1)c1cc2c(ccc3ccccc32)oc1=O	·	i	·	·	·	·
O=C(Nc1cccc(-c2nc3ccccc3o2)c1)c1cccc(I)c1	·	i	·	·	·	·
CCC(Sc1nc2n[nH]c(C)c2c(=N)n1-c1cccc(Cl)c1)C(=O)NCCOC (centres undefined)	2*	i	5.1*	11752*	1764	4236*
CCCCCCc1ccc(C(=O)Nc2cc3cc([N+](=O)[O-])ccc3oc2=O)cc1	·	i	·	·	·	·
COc1ccc(CN(C2CCCC2)S(=O)(=O)c2ccc(-n3cnnn3)cc2)cc1	-0.075	i	·	·	·	·
O=C(O)CCC(=O)Nc1ccc(-c2cn3ccccc3n2)cc1	·	i	·	·	·	·
Cc1nc(N)c(C#N)c(-c2ccccc2)c1C	-0.61	i	-0.54	·	·	·
O=C(Cn1cc2c(n1)CCCCC2)NCCCN1CCOCC1	-0.43	i	2.6*	5840	1452	2700
CCOC(=O)c1nn(-c2ccccc2)c(C#N)c1NC(=O)c1nn(CC)cc1Br	0.056	i	4.3*	8684*	·	2864*
O=C(CSc1nc(Nc2ccccc2)nc(N2CCOCC2)n1)N1CCCC1	0.64	i	5.6*	9432*	1476	3740*
O=C(CSc1nnc(COc2cccc3cccnc23)o1)N1CCc2ccccc21	0.71	i	0.27	·	·	·
COc1c2occc2cc2ccc(=O)oc12	0.33	i	13*	26928*	1736	4372*
CC1(C)Cc2nc(-c3ccccc3)n3cnnc3c2CO1	-0.041	·	9.5*	13436*	1760	3524*
C=CCn1cc(C(=O)NCc2cccnc2)c(=O)c2cc(S(=O)(=O)N(CC)CC)ccc21	2	i	2.8*	9940*	1684	3644*
CC12CCC(C(=O)N3CCCCC3)(OC1=O)C2(C)C (centres undefined)	·	i	·	·	·	·
CCn1c(SCc2ccccc2Cl)nc2c1c(=O)[nH]c(=O)n2C	·	i	·	·	·	·
O=C(Cn1c(=O)n(Cc2ccccc2)c(=O)c2ccccc21)NCc1ccco1	0.13	·	·	·	·	·
c1ccc(Cc2nnc3sc(-c4ccccn4)nn23)cc1	0.57	i	3.4	·	·	·
Cc1cc(C(=O)O)c2ccccc2n1	-1.2	·	·	·	·	·
CCCCC1(O)CCCC1O (centres undefined)	·	i	·	·	·	·
c1ccc(C2=NC(c3ccccc3)N=C(c3ccccc3)N2)cc1	0.39	·	·	·	·	·
SMILES	hDAT+cocaine	BAP1 block	D1 allo mod	D1 mod confirm	D1 ag no DA	Isoprot counter
O=C1c2ccccc2C(Nc2ccc(F)c(Cl)c2)N1Cc1ccco1 (centres undefined)	-1.2	i	3.4	·	·	·
Cc1ccc2cc(CN(CC3CCCO3)S(=O)(=O)c3c(C)ccc4nsnc34)c(=O)[nH]c2c1 (centres undefined)	-0.17	i	-0.06	·	·	·
Cc1cc(C)nc(-n2nc(C)cc2NC(=O)CN2CCC(C)CC2)n1	1.9	·	5.3*	16268*	1592	3628*
CCOc1ccc(C2=Nn3c(nnc3-c3cccnc3)SC2)cc1	-0.098	i	·	·	·	·
O=C(c1ccc(S(=O)(=O)N2CCOCC2)cc1)N1CCN(c2ccc(F)cc2)CC1	-0.05	i	3.3*	5476	1868	2776
COc1ccc(C2CC(c3ccc(Cl)cc3Cl)Nc3nc(N)nn32)cc1 (centres undefined)	1.2	i	3.1*	6116*	1680	2536
CCOC(=O)c1c(-c2ccncc2)csc1N	0.81	i	6.8*	14984*	1720	2936
CCOC(=O)c1cc(CC)sc1NC(=O)COC	-0.45	i	12*	17728*	1632	4120*
Nc1ccc(C(=O)Nc2ccc(Cc3ccc(NC(=O)c4ccc(N)cc4)cc3)cc2)cc1	·	i	·	·	·	·
CCOc1ccccc1C(=O)Nc1ccc(C)cn1	·	i	·	·	·	·

High-throughput results deposited in PubChem by several laboratories.
